Bioassay records (PubChem BioAssay)
CYP2C19 inh = human CYP2C19 inhibition | CYP2C19 Supersomes, luciferin-H EGE luminescence, 30 min | actives 21% (n = 96,000) | inhibition, % at 5 µM;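 active = CYP2C19 inhibition above a set limit at 5 µM in the primary screen, cut at about 50% in these data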;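 also: plate controls were negative control wells for no effect and 2.5 mM tranylcypromine positive control for full effect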
Target sequence (P33261 whole entry, looked up): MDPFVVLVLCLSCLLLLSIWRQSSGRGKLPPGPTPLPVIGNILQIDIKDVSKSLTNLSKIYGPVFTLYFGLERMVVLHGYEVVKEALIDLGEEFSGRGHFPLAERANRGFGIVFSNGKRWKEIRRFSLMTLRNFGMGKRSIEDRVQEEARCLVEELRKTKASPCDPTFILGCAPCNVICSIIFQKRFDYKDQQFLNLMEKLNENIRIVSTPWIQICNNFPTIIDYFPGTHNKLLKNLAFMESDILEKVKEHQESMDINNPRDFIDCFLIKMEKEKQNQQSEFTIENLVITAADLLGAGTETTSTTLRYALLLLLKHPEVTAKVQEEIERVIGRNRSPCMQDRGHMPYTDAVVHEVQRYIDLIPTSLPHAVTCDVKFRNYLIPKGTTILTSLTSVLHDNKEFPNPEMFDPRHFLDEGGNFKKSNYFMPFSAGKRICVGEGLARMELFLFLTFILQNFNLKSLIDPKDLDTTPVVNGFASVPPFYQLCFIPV
CYP2C19 act = increases human CYP2C19 enzyme activity. P33261. recombinant CYP2C19, luciferin-H EGE luminescence; hits give high values; 0 = fully inhibited enzyme, 1 = untreated enzyme. activation factor at 5 µM. 96,000 tested, under 10 active;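 active = activation factor of at least 2 at 5 µM in the primary screen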;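 also: 0 = wells with 2.5 mM tranylcypromine and 1 = vehicle-only wells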
CYP2C9 act = CYP2C9 (human) activation; recombinant CYP2C9, luciferin-H conversion, luminescence; hits give high values; factor 1 = untreated enzyme, 0 = blocked; P11712; actives 1.4% (n = 96,000); AID 1024; activation factor at 5 µM;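 active = activation factor of 2 or more for CYP2C9 at a 5 µM dose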;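 also: 0 = sulfaphenazole-blocked wells and 1 = vehicle-only wells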
CYP2C9 inh = inhibitors of human CYP2C9; CYP2C9 Supersomes, luciferin-H conversion, luminescence; inhibition, % at 5 µM; actives 20% (n = 96,000); AID 777;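 active = blocking of liver enzyme CYP2C9 beyond about 50% at 5 µM, limit read from the data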
Starred values were filed as active, the others as inactive. Rows were chosen to be rich in hits. Some 31% of all compounds tested hit in one or more screens of this group.

SMILES	CYP2C19 inh	CYP2C19 act	CYP2C9 act	CYP2C9 inh
O=C(c1cccc(Cl)c1)c1nn(-c2ccccc2)c(=O)cc1C(F)(F)F	41.9	0.6	0.7	27.7
O=C(C1c2ccccc2C(=O)N2CCc3ccccc3C12)N1CCN(Cc2ccccc2)CC1 (stereo not drawn)	-1.6	1	1	2.7
CCCCCCCC(=O)NNC(=O)c1ccc(F)cc1	34.9	0.7	0.9	6.0
O=C(c1ccco1)N1CCN(C(c2ccccc2F)c2nnnn2CC2CCCO2)CC1 (stereo not drawn)	23.7	0.8	0.3	70.7*
COc1ccc2oc(-c3ccccc3)c(C(=O)N3CCOCC3)c2c1	15.4	0.8	0.9	10.2
CCN(CC)C(=O)CSc1nc2ncc(Br)cc2[nH]1	69.0*	0.3	0.6	43.7
COc1ccc(C(=O)Cn2c(N3CCOCC3)nc3ccccc32)cc1OC	-16.2	1.2	1.1	-5.9
CN(Cc1nc(-c2cccnc2)no1)S(=O)(=O)c1ccc(Br)cc1	29.3	0.7	0.6	38.3
CC(=NCCN1CCNCC1)C1=C(O)CC(C)(C)CC1=O	2.0	1	0.9	13.2
CCOC(=O)N1CCC(NC(=O)c2ccc3c(c2)sc2nc(-c4ccccc4)cn23)CC1	17.7	0.8	0.6	35.6
CCCCc1ccc(CC(=O)O)cc1	-6.7	1.1	1	-2.8
O=C(NCc1ccc(F)cc1)C1C2C=CC3(CN(Cc4cccnc4)C(=O)C13)O2 (stereo not drawn)	0.2	1	1	-3.6
Cc1ccc(C(=O)CSc2nn3c(=O)c(C(C)(C)C)nnc3s2)cc1	13.9	0.9	0.8	20.8
COc1cccc(N2CCN(C3CC(=O)N(c4cccc(Cl)c4)C3=O)CC2)c1 (stereo not drawn)	8.3	0.9	0.6	38.9
COC(=O)c1ccc(S(=O)(=O)c2ccccc2)c(N)c1	94.2*	0.1	0.3	70.4*
CC(=O)SC(C)CC(=O)Nc1ccccc1 (stereo not drawn)	70.8*	0.3	0.8	21.4
O=C(O)CC1=C(O)C(=O)N(c2ccccc2)C1c1ccccc1 (stereo not drawn)	8.2	0.9	1.1	-8.7
COC(=O)C1CCN(C(=O)c2sc3nc(-c4ccc(F)cc4)cn3c2C)CC1	38.7	0.6	0.4	62.0*
CCOC(=O)CSc1nnc(-c2ccccc2OC)o1	35.7	0.6	2*	-95.3
Cc1ccc(C(C(=O)NC2CCCC2)N(C(=O)c2csnn2)C2CCCC2)o1 (stereo not drawn)	64.0*	0.4	0.8	20.5
CN(C)C(CNC(=O)CCCc1c[nH]c2ccccc12)c1ccco1 (stereo not drawn)	29.3	0.7	1.3	-29.9
COC(=O)c1ccc(C)c(NC(=O)CCSc2ccccc2)c1	29.4	0.7	0.4	55.4*
O=C(NCCc1ccc(Cl)cc1)C1CCN(S(=O)(=O)N2CCCC2)CC1	13.7	0.9	0.6	43.0
CCOc1cc(-c2cc(-c3ccc(C)o3)nc(N)c2C#N)ccc1O	17.9	0.8	0.6	37.7
Cc1cccc(S(=O)(=O)NCC2CCCO2)c1 (stereo not drawn)	48.9	0.5	0.7	33.1
SMILES	CYP2C19 inh	CYP2C19 act	CYP2C9 act	CYP2C9 inh
Clc1ccc(-c2nnc(SCc3nc(-c4ccccc4)no3)o2)cc1	9.5	0.9	0.3	70.7*
CC1(C)Cc2cccc(OCC(=O)Nc3cccnc3Cl)c2O1	97.5*	0	2.2*	-116.4
COc1ccccc1-c1nnc2n1N=C(C(C)(C)C)CS2	79.4*	0.2	0.5	46.1
N/C(Cc1cccs1)=N\OC(=O)COc1ccc(Cl)cc1Cl	32.7	0.7	0.9	8.0
COc1cccc(S(=O)(=O)NCc2ccc(C(=O)NCc3ccco3)cc2)c1	12.7	0.9	1	0.8
CCCC(=O)NC(C)c1nc2ccccc2n1C (stereo not drawn)	2.5	1	1	1.9
COc1ccc(OC)c(NC(=O)C(=O)N/N=C/c2ccccc2[N+](=O)[O-])c1	6.8	0.9	2.2*	-118.8
FC(F)(F)c1cnc(Oc2ccc(-c3nnco3)cc2)c(Cl)c1	22.7	0.8	0.8	24.3
CC(=O)Nc1ccc([N+](=O)[O-])cn1	2.8	1	1.2	-22.9
CCCc1cc(-c2ccc(O)c(OCC)c2)c(C#N)c(N)n1	90.2*	0.1	0.2	82.5*
CS(=O)(=O)N(CC(=O)Nc1ccccc1C(=O)N1CCOCC1)c1ccc2c(c1)OCO2	7.7	0.9	1.1	-8.0
Cc1ccc(SCC(=O)N(Cc2nc(-c3ccccc3)no2)C(C)C)cc1	76.9*	0.2	0.2	78.8*
CCN(Cc1ccccc1)C(=O)Cn1cc2c(n1)CCCC2	22.8	0.8	1	0.6
CC(=O)c1ccc(NC2c3ncccc3C(=O)N2Cc2ccc(F)cc2)cc1 (stereo not drawn)	76.3*	0.2	0.7	31.7
O=C(c1cc2ccccn2n1)N1CCN(c2ccccn2)CC1	54.9*	0.5	0.8	18.0
Clc1ccc(CSc2nnc(NC3=NCCCCC3)s2)cc1	90.7*	0.1	0.3	67.2*
C=CCNc1oc(COc2ccc(C)cc2)nc1C#N	65.4*	0.3	0.7	27.0
Cc1cc(NC(=O)CN2C(=O)NC(Cc3ccccc3)C2=O)no1 (stereo not drawn)	5.4	0.9	0.9	12.6
O=C(O)c1ccc(F)c(S(=O)(=O)Nc2ccccc2Cl)c1	0.8	1	1	-2.2
O=c1c2cnn(-c3ccccc3)c2ncn1Cc1ccco1	26.6	0.7	0.5	50.0*
CCOc1ccc(-n2ccnc2SCC(=O)NCc2ccc3c(c2)OCO3)cc1	81.4*	0.2	0.4	64.2*
CCc1ccc(OC)c(S(=O)(=O)Nc2ccccc2C)c1	33.9	0.7	0.3	73.3*
CCNC(=O)CC1C(=O)N(c2ccc(C)cc2)C(=O)N1CCc1ccc(OC)c(OC)c1 (stereo not drawn)	-3.4	1	0.9	6.1
CCCCCC(=O)N/N=C/c1cccs1	37.3	0.6	0.9	13.1
O=C(CC12CC3CC(CC(C3)C1)C2)Nc1cccc2ncccc12	50.6*	0.5	0.7	27.2
SMILES	CYP2C19 inh	CYP2C19 act	CYP2C9 act	CYP2C9 inh
Cc1csc(NC(=O)CSc2ncn(-c3ccccc3)n2)n1	18.9	0.8	0.8	20.1
O=c1c2cnn(-c3ccc(F)cc3)c2ncn1Cc1cccnc1	50.0*	0.5	0.8	18.3
COc1cccc(N(C(=O)c2ccco2)C(C(=O)NC2CCCC2)c2cccnc2)c1 (stereo not drawn)	66.7*	0.3	0.3	65.0*
CCN(CC)S(=O)(=O)c1ccc2oc(C(=O)N3CCCCCC3)c(C)c2c1	3.2	1	0.4	56.5*
CC(C)C(C(=O)Nc1nccs1)c1ccccc1 (stereo not drawn)	68.1*	0.3	0.5	51.8*
CCCn1nnc(NC(=O)COc2ccc(C3CCCCC3)cc2)n1	62.0*	0.4	0.1	89.3*
C=COCCNC(=O)C1CC(=O)N(c2ccc(C)cc2)C1 (stereo not drawn)	6.5	0.9	1.2	-23.5
